108 sequences from PubChem BioAssay AID1347426 (Functional Genomics Laboratory (NCATS/FGL), 2020) can be followed below.

Hit rate of the full screen: of about 31,000 sequences, about 1,400 (4.5%) were called active.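 How the source made its calls: active means median seed-adjusted z-score above 1 or below -1; inactive means the rest.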 Only a selection was taken, and actives are over-represented in it overall.

This assay can be described thus: Novel Modifiers of Survival Motor Neuron (SMN) Protein: Gene Identification via Genome-wide siRNA Screen.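 Further: luminescence tracks full-length SMN protein made from the SMN2 reporter.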 As to conditions: HEK293T SMN2-luciferase reporter, siRNA knockdown, 72 h; actives lie on both sides. The gist of the method:
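HEK293T cells stably expressing an SMN2 splicing/cDNA-luciferase reporter were reverse-transfected with a druggable-genome siRNA library and read by luminescence at 72 hours; hits defined by MAD score above 1.0 or below -1.0.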
A general note: Reporter assays use an easily measured gene product as a stand-in for the process of interest.
GCAAUGCGUUCUUUCUAAATT against SIGLEC11: the median seed-adjusted z-score was -0.395 (inactive).

Turning to GGGUCCUGUUCAUAAAGGATT against KCTD10, the median seed-adjusted z-score is -0.506 (inactive).

Take CAGUAGUGUUGGUAGACCATT against HADH: the median seed-adjusted z-score is 1.11 (active).

Regarding GAAUGCGAUUCACACCUUUTT against CAT, the median seed-adjusted z-score was 0 (inactive). Take GGAGGAUCUUGUACCCAGATT against PNKP: the median seed-adjusted z-score is -0.0563 (inactive). As for AGACCAUAACUACUCACUATT against KDELR3, the figure is 0.476 (inactive); as for GUGCCUUGCUAUUCUAAGATT against NEUROD1, 0 (inactive).

Regarding CACUUGGAGUGGUGAAUCATT against NCL, the median seed-adjusted z-score is 1.33 (active).

As for GCAAGAAGAGAUUAGCAAATT against EIF2C2, the median seed-adjusted z-score was -0.183 (inactive).

GCCCGAUGCUUUCCACAUUTT against SLC5A9: the median seed-adjusted z-score was 0.15 (inactive). On to CGUCAUCAGACUCAAUGAATT against 12-Sep, for which the median seed-adjusted z-score was 0.286 (inactive). In the case of GCAAAGCUAUUGCAUUGAATT against HSDL2, the median seed-adjusted z-score is -0.0717 (inactive). Take GCCUCAGUUUGAAAUUGUUTT against TBRG1: the median seed-adjusted z-score was -1.47 (active). Consider GAAAGGAUCAGUGUCGAUATT against OCRL, for which the median seed-adjusted z-score was -0.545 (inactive). As for GAUCCAGAAGGGUAGUUAUTT against SERPINB2, the figure is -0.0739 (inactive). As for CGACCCUUGAAGUUCAAUATT against EFTUD2, the figure is -1.25 (active); as for GCCCAUUUCAUCAACCUGATT against PRDM15, 0.258 (inactive); as for AGAACAUCAUCGCGCGGGATT against FOXB1, 0.223 (inactive).

Take CGGUGUGAAGAUGAUCUAATT against DNAJC24: the median seed-adjusted z-score is -0.0166 (inactive).

As to ACAAGAACCCUGACAAUAATT against DNAJB8, the median seed-adjusted z-score was -1.09 (active). GGAUCGUAGUGAAACCGAUTT against DDX17: the median seed-adjusted z-score is 0.231 (inactive). Turning to GCAGCUGUAUAAGUUACUATT against NFKB1, the median seed-adjusted z-score was 0.31 (inactive). As to GGAGCAGUCACUUACAGAATT against PINK1, the median seed-adjusted z-score is 0.192 (inactive). Turning to GGGUUCCAGUAACCAGUGATT against RPP21, the median seed-adjusted z-score was -1.09 (active). As for GAUGAUUACAUAUCAGAGATT against ZNF630, the figure is -0.533 (inactive). Turning to GUUACUUCCGAAUCCAUGATT against ZNF627, the median seed-adjusted z-score is 0.204 (inactive).

On to CAAGAAUCAUUAAUACAAATT against CCL2, for which the median seed-adjusted z-score is 0.651 (inactive).

Take GGUUCCGAAUCUAUUCCAATT against PLTP: the median seed-adjusted z-score was 1.09 (active).

For CGGGUACAAGGAUUGGUUUTT against ROM1, the median seed-adjusted z-score is 0.41 (inactive). For the sequence CAACAGCGAUUUGAUGGAATT against ERO1L, the median seed-adjusted z-score is -0.251 (inactive). With GGAUAAUGGAGAACUCAGATT against NSFL1C, the median seed-adjusted z-score is -0.0899 (inactive). Take GAAUGGAGGUCAACUAUAUTT against UBE2E2: the median seed-adjusted z-score is -1.77 (active).

In the case of GGAGGAUGACAAGAUCUAUTT against RNF113A, the median seed-adjusted z-score was -0.128 (inactive).

On to CCGUCAUGGUUGAUGGAGATT against SEMA4D, for which the median seed-adjusted z-score was 0.309 (inactive). Turning to CACCUUUUCUGGAUAGAGATT against DSC1, the median seed-adjusted z-score is -0.151 (inactive). As to GUAACACCGUUGAAGCUAATT against E2F8, the median seed-adjusted z-score is 0.209 (inactive). Take GACCGAGAAGUACCGCUGATT against HBZ: the median seed-adjusted z-score was -0.0054 (inactive).

Consider GGAGAGACAUCGUCAGCUATT against AGXT, for which the median seed-adjusted z-score was 0.017 (inactive). With GUUGAGCCCUUGUAUAUUATT against UBE2C, the median seed-adjusted z-score is 0 (inactive). UCAGUUUGCUGAGAACGAATT against TCEB1: the median seed-adjusted z-score was 1.08 (active). For the sequence GCAACUUCAUUUCUCAUCUTT against CA6, the median seed-adjusted z-score was 0.349 (inactive).

Regarding GGGUUGAAGGUGAUCAUCATT against IMMP2L, the median seed-adjusted z-score was 0.919 (inactive).

Regarding GGAAUAUGCAUAUCAUGGATT against LNPEP, the median seed-adjusted z-score was -0.386 (inactive). In the case of GUCUAUGAAUUGGACAAGATT against PGAM1, the median seed-adjusted z-score is -0.234 (inactive). For CCGUUGCUCUAUCUUCGUATT against SETBP1, the median seed-adjusted z-score is 0.0232 (inactive). For the sequence CAGCCUACUUCAUAGCCUATT against GPR50, the median seed-adjusted z-score was -0.0348 (inactive). As to “UCAAGCAUGUGGUCCUGUATT against AIP”, the median seed-adjusted z-score is 0.529 (inactive). On to GGGUCUCAGAAGACGUGUATT against CRAT, for which the median seed-adjusted z-score was -1.42 (active). As for AGAUUAAGGAUAUGGAUGATT against CHRNA9, the figure is -0.454 (inactive).

As to GCCCAUCACCUCUUCAUGATT against RAMP1, the median seed-adjusted z-score is -0.031 (inactive). Take GAUAUGACCGCGAAACCAATT against RPA4: the median seed-adjusted z-score was 0.132 (inactive). As for CAGUUUGCUCUAUCAGUAATT against PSTPIP2, the figure is 0.0136 (inactive); as for CGUCAAAAGAGCCCAUAAATT against ENPP5, -0.0499 (inactive). As for GGGUGGACGUGGAUACUUATT against NFE2L1, the figure is 0.689 (inactive); as for GGACACUAUAAGAAAGGAATT against FNTA, 1.04 (active). For CCAUCAAAAUCGCAGACUUTT against DDR1, the median seed-adjusted z-score is -0.166 (inactive). Regarding CAACGACUACAGGUCUGUATT against ITGA11, the median seed-adjusted z-score was 0.496 (inactive). As for CCUCAUCCCUGUUACAACATT against JAG1, the figure is -0.32 (inactive); as for UCAAUAAACUGCACGAAUATT against HS3ST1, 1.21 (active).

Consider GAUCGACUGCUAGAGAGUATT against DCLK1, for which the median seed-adjusted z-score is 0.193 (inactive). Regarding CAUCCUCAUUUGAAACCGUTT against CREBL1, the median seed-adjusted z-score is -0.348 (inactive).

In the case of GGAGACUAGUGGUGGGAUATT against CCL16, the median seed-adjusted z-score was -0.308 (inactive). Turning to GAUCAAACCUUGUAUCUCUTT against ARG2, the median seed-adjusted z-score was -0.796 (inactive). On to CUCUGUGAAUGGUGCCGAATT against FAM57A, for which the median seed-adjusted z-score was 0.0434 (inactive). In the case of CCCUGGACGCUGAUGAGUUTT against CAPS, the median seed-adjusted z-score was -1.25 (active). As for GGACCGAAGUCAAUGGUUUTT against SMC2, the median seed-adjusted z-score was -0.052 (inactive).

Consider GAACAUUGGUUCUUAGAGATT against MKRN2, for which the median seed-adjusted z-score was 0 (inactive). As for GACUGAAUGUUUAUACAGUTT against OSBPL1A, the median seed-adjusted z-score was 0.0845 (inactive). On to CCCUGUUAUGUCAAGCUUATT against SYNPR, for which the median seed-adjusted z-score was 0.257 (inactive). For GCUUAUCUCGGCAAUCAAATT against PAPPA2, the median seed-adjusted z-score is -0.173 (inactive). With AAUUUUCCUGUGAUAGAAATT against PATE1, the median seed-adjusted z-score was 1.21 (active). As for GGAACAGUCAUGCUGGAUATT against SLC4A7, the figure is 0 (inactive); as for AGAUAACUGGAAAAUGUCUTT against SLC22A18AS, 0.0382 (inactive). As for AUAUAACUGCUGAUCUAGATT against SPCS3, the figure is 0.417 (inactive); as for AGAUAAGAAUCGCAUGACATT against ARHGAP9, 0 (inactive); as for CCAGCGCAACAAAGGAAAATT against HMX1, 1.3 (active). ACAGCUCCGUGUUGACUCATT against FOXG1: the median seed-adjusted z-score was 0.749 (inactive). On to AUACAGAUGAUAAACCAUUTT against ZBTB34, for which the median seed-adjusted z-score was 0.0298 (inactive). Take GUCUUUAAUGCGCACUAUATT against FEZF1: the median seed-adjusted z-score is 0.155 (inactive).

As for GUACGUCCAUUAUGGAGAATT against GPR82, the median seed-adjusted z-score was -0.83 (inactive). On to UGAGAUCGCUGUCAUGUUATT against PSMD10, for which the median seed-adjusted z-score was 0.265 (inactive). Regarding CGCUGAUACUAACAAUUGATT against AOX1, the median seed-adjusted z-score is -0.0717 (inactive). On to AGAACAACCGGAUUCGAGATT against LRRC52, for which the median seed-adjusted z-score was 0.118 (inactive).

For the sequence GGCAAGAUCUGUACCGUGATT against HPN, the median seed-adjusted z-score was -0.0237 (inactive). GAAAGAUGCAAAAGACAAATT against SFPQ: the median seed-adjusted z-score is -1.15 (active).

Turning to CCUGGAGAGUUACUUUGAATT against CCL23, the median seed-adjusted z-score is -0.285 (inactive).

In the case of CCUUCAUUAAUGAGUCAUATT against ZNF426, the median seed-adjusted z-score was 0.2 (inactive). Take CUAUGGUAAUGUUUGCUUUTT against ZXDB: the median seed-adjusted z-score is 0.186 (inactive).

For GGAUAACACUAAGUUUAGATT against SFRS1, the median seed-adjusted z-score is -1.66 (active). CCCACUAAAUUUUCGGAAATT against ATAD2: the median seed-adjusted z-score was -0.246 (inactive). Consider GCAUUAGAAACUUACAAGATT against TROVE2, for which the median seed-adjusted z-score was 0.399 (inactive).

Turning to GAACCUCAAGAAUCGAACATT against REV1, the median seed-adjusted z-score is -0.294 (inactive). Regarding GGAAAUUCAGGUACGGAUATT against ADAMTS4, the median seed-adjusted z-score was -0.0153 (inactive). Take CCAUCUGUUUGAACUUAGATT against TLR5: the median seed-adjusted z-score is 0 (inactive). With CAAGGACAACUCAAACUUATT against PRKACA, the median seed-adjusted z-score was -0.137 (inactive). For CCAACAUACUAGUCAAUAATT against EFTUD1, the median seed-adjusted z-score is -1.39 (active).

With CAGACAUGAAGUAUAAGAATT against TCEA2, the median seed-adjusted z-score was 0.552 (inactive). Consider GCAAAGCCCUGUCAAACAATT against NPM2, for which the median seed-adjusted z-score was 0.215 (inactive). As to CCCUUUUACUAUUCAGCGATT against PPP4R2, the median seed-adjusted z-score is 0.211 (inactive). Turning to GAAGAUGACAUGUACCGUATT against XPA, the median seed-adjusted z-score was 2.03 (active). GGAUGGUAGUGUCUGACUUTT against MGLL: the median seed-adjusted z-score is 0.288 (inactive).

Consider GCCGUUACCAUGGAACUUUTT against GSPT2, for which the median seed-adjusted z-score was 0.846 (inactive). For GAGUCACAGUCGUUAUUCUTT against CNOT4, the median seed-adjusted z-score was -0.116 (inactive). As for GGACGGAAGAUUUUCGUAUTT against SR140, the figure is 1.16 (active). On to GCAAUAGGAUGGAUGAUCATT against GPSM2, for which the median seed-adjusted z-score was -0.755 (inactive). As for GGGCUGUUAUUUCAAGAAATT against GALNT13, the figure is -0.0149 (inactive); as for GAUGAUUACCAGGAACGAATT against CAPRIN1, 1.36 (active); as for GGACUUACACUCUUAGGAATT against MAOB, 0 (inactive).
